SMILES strings stand for the structures. The panel holds about 83,000 compounds, 20% with a hit somewhere; the sample as a whole holds those more often.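 Results are percent growth after 48 hours of single-concentration exposure. 100 means growth as in untreated cells, lower positive values show inhibition; negative values down to -100 show cell death.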 Activity calls are given as the source filed them. How the source made its calls: active means growth percent below 10; inactive means the rest.

The results in this text go back to PubChem BioAssay (NCI).

The first experiment deals with CCRF-CEM leukemia. Briefly: NCI-60 one-dose screen, 48 h (100 = growth as untreated, 0 = no growth, -100 = all killed). To be noted: 10 µM unless noted.
Consider `COC(=O)[C@]12CC[C@@H](C)[C@H](C)[C@@H]1C1=CC[C@@H]3[C@@]4(C)C(C=O)=C[C@@](C)(COC(=O)c5ccco5)[C@@H]4C(=O)C[C@@]3(C)[C@]1(C)CC2`, for which the growth was 5.47% (active).

Take `COc1cccc(C(=O)NCCNc2cc(-c3cn(-c4ccccc4)nc3-c3cccc(OC)c3)ccn2)c1`: the growth is 25.6% (inactive).

With `O=C(O)C1CCC(=O)N1C(=O)OCc1ccccc1` (centres undefined), the growth is 102% (inactive).

In the case of `Cc1cc(NCc2cc(Nc3ccnc4cc(Cl)ccc34)ccc2F)nc(N2CCCC2)n1`, the growth was -22.5% (active).

On to `COC(=O)[C@]12CC[C@@H](C)[C@H](C)[C@@H]1C1=CC[C@@H]3[C@@]4(C)C(C=O)=C[C@@](C)(COC(=O)c5ccco5)C4=CC[C@@]3(C)[C@]1(C)CC2`, for which the growth was 4.27% (active).

As for `CC(CCc1ccc(Cl)c(Cl)c1)NCc1ccc(C(C)(C)C)cc1` (centres undefined), the growth was 77.2% (inactive).

Turning to `Cc1ccc2nc3ccccc3c(NCc3ccccc3)c2c1`, the growth was 34.9% (inactive).

In the case of `COc1cc(-c2nc(N3CCN(C)CC3)c3ccccc3n2)cc(OC)c1OC`, the growth is 99.3% (inactive).

With `CCn1c(C)nc2cc(C(N)=O)ccc21`, the growth is 95.4% (inactive).

On to `CN(C)CC1C(=O)O[C@H]2[C@H]1CC/C(COC(=O)c1cc3ccccc3[nH]1)=C\CC[C@@]1(C)O[C@@H]21` (some centres undefined), for which the growth is 1.08% (active).

As for `CN1CCN(CCCOc2ccc3nc(Nc4ccc(F)c(F)c4)ccc3c2)CC1`, the growth was 17.2% (inactive).

`COc1cccc(-c2nn(-c3ccccc3)cc2-c2ccnc(NCCCNC(=O)c3cccc(C(F)(F)F)c3)c2)c1`: the growth is 21.5% (inactive).

Consider `COc1ccc(-c2cc(-c3cc(OC)ccc3OC)nc(SCC(=O)c3ccccc3)c2C#N)cc1`, for which the growth is 111% (inactive).

Take `Cc1ccc(Cl)c(NS(=O)(=O)c2ccc(-c3cnc(C4CC4)o3)cc2)c1`: the growth is 14.1% (inactive).

With `COc1cccc(-c2nn(-c3ccccc3)cc2-c2ccnc(NCCNC(=O)c3ccccc3)c2)c1`, the growth is 48.7% (inactive).

Regarding `Cc1cc(N2CCCC2)nc(NCc2cc(Nc3ccnc4cc(Cl)ccc34)ccc2F)n1`, the growth was -32.1% (active).

As for `COc1cccc(-c2nn(-c3ccccc3)cc2-c2ccnc(NCCNC(=O)Nc3ccccc3)c2)c1`, the growth is 54.7% (inactive).

As for `CC(C)CCC[C@@H](C)[C@H]1CC[C@H]2[C@@H](Nc3ccc(O)cc3)CCC[C@]12C`, the growth is 32.2% (inactive).

On to `COc1cc(-c2nn(-c3ccccc3)cc2-c2ccnc(NCCNS(=O)(=O)c3ccc(Cl)cc3)n2)ccc1Cl`, for which the growth was 35.8% (inactive).

As to `CCCCn1c(=O)c2c(nc3n2CCCN3CCc2ccc(OCC(=O)NCCN(CC)CC)cc2)n(CCCC)c1=O`, the growth was 24.6% (inactive).

Turning to `COC(=O)CCC1=C(C)C2=NC1=CC1=NC(=CC3=NC(=Cc4[nH]c(/c(=C(/C)O)c4C)=C2)C(C(C)=O)=C3C)C(C)=C1CCC(=O)OC`, the growth was 101% (inactive).

`N[C@@H](CCCCNCC(=O)O)C(=O)O`: the growth was 109% (inactive).

For `O=C(c1ccc(Nc2nccc(NCCCCNc3ccnc4cc(Cl)ccc34)n2)cc1)N1CCCCC1`, the growth is -11.8% (active).

As to `Cc1ccc(NCCN(C)C)c2c(=O)c3ccccc3sc12`, the growth was 27% (inactive).

For `Cc1cc(NCCCCNc2ccnc3cc(Cl)ccc23)nc(Nc2ccc(C(=O)N3CCCC3)cc2)n1`, the growth is 2.01% (active).

Take `CC(C)(C)n1cc(-c2ccnc(NCCCNS(=O)(=O)c3ccccc3)c2)c(-c2ccccc2)n1`: the growth is 42.6% (inactive).

Consider `Fc1ccc(CNc2c3ccccc3nc3ccccc23)cc1F`, for which the growth is 41.5% (inactive).

As for `c1c[nH]c(CNC2CCCCC2)c1`, the growth was 96.6% (inactive).

On to `COc1cccc(-c2nn(-c3ccccc3)cc2-c2ccnc(NCCNC(=O)Nc3cccc(C(F)(F)F)c3)c2)c1`, for which the growth was 28.7% (inactive).

Consider `O=C(NCCCNc1cc(-c2cn(-c3ccccc3)nc2-c2cccc(O)c2)ccn1)c1ccc(F)cc1`, for which the growth was 22.3% (inactive).

`Cc1cc(NCc2cc(Nc3ccnc4cc(Cl)ccc34)ccc2F)nc(Cl)n1`: the growth is 42.8% (inactive).

Consider `NC(=O)c1ccc[n+](Cc2ccc(Cl)cc2Cl)c1`, for which the growth was 97.4% (inactive).

On to `Cc1cc(Cl)nc(NCc2cc(Nc3ccnc4cc(Cl)ccc34)ccc2F)n1`, for which the growth was 28.9% (inactive).

With `COc1ccc(-c2ccc3c(c2)sc2nc(-c4ccc(F)cc4)cn23)cc1`, the growth is 98.8% (inactive).

As for `O=C(NCCCNc1cc(-c2cn(-c3ccccc3)nc2-c2cccc(O)c2)ccn1)c1ccccc1`, the growth is 36.6% (inactive).

In the case of `FC(F)(F)c1cc(Nc2ccc3cc(OCCCN4CCOCC4)ccc3n2)ccc1Cl`, the growth was 3.89% (active).

With `COC(=O)[C@]12CC[C@@H](C)[C@H](C)[C@@H]1C1=CC[C@@H]3[C@@]4(C)C(C=O)=C[C@@](C)(COC(C)=O)C4=CC[C@@]3(C)[C@]1(C)CC2`, the growth was -14.7% (active).

The next experiment deals with SR leukemia. The description is as above. To be noted: 10 µM unless noted.
Regarding `COC(=O)[C@]12CC[C@@H](C)[C@H](C)[C@@H]1C1=CC[C@@H]3[C@@]4(C)C(C=O)=C[C@@](C)(COC(=O)c5ccco5)[C@@H]4C(=O)C[C@@]3(C)[C@]1(C)CC2`, the growth was 32.5% (inactive).

For `COc1cccc(C(=O)NCCNc2cc(-c3cn(-c4ccccc4)nc3-c3cccc(OC)c3)ccn2)c1`, the growth was 2.08% (active).

For the compound `O=C(O)C1CCC(=O)N1C(=O)OCc1ccccc1` (centres undefined), the growth is 89.4% (inactive).

Regarding `Cc1cc(NCc2cc(Nc3ccnc4cc(Cl)ccc34)ccc2F)nc(N2CCCC2)n1`, the growth was -23.9% (active).

With `COC(=O)[C@]12CC[C@@H](C)[C@H](C)[C@@H]1C1=CC[C@@H]3[C@@]4(C)C(C=O)=C[C@@](C)(COC(=O)c5ccco5)C4=CC[C@@]3(C)[C@]1(C)CC2`, the growth is -8.74% (active).

As to `CC(CCc1ccc(Cl)c(Cl)c1)NCc1ccc(C(C)(C)C)cc1` (centres undefined), the growth was -10.5% (active).

On to `Cc1ccc2nc3ccccc3c(NCc3ccccc3)c2c1`, for which the growth is 4.1% (active).

For the compound `COc1cc(-c2nc(N3CCN(C)CC3)c3ccccc3n2)cc(OC)c1OC`, the growth is 48.9% (inactive).

As to `CCn1c(C)nc2cc(C(N)=O)ccc21`, the growth was 104% (inactive).

As for `CN(C)CC1C(=O)O[C@H]2[C@H]1CC/C(COC(=O)c1cc3ccccc3[nH]1)=C\CC[C@@]1(C)O[C@@H]21` (some centres undefined), the growth was -13.6% (active).

In the case of `CN1CCN(CCCOc2ccc3nc(Nc4ccc(F)c(F)c4)ccc3c2)CC1`, the growth was -6.22% (active).

With `COc1cccc(-c2nn(-c3ccccc3)cc2-c2ccnc(NCCCNC(=O)c3cccc(C(F)(F)F)c3)c2)c1`, the growth is -29% (active).

For the compound `COc1ccc(-c2cc(-c3cc(OC)ccc3OC)nc(SCC(=O)c3ccccc3)c2C#N)cc1`, the growth was 83.3% (inactive).

`Cc1ccc(Cl)c(NS(=O)(=O)c2ccc(-c3cnc(C4CC4)o3)cc2)c1`: the growth was 15.7% (inactive).

Take `COc1cccc(-c2nn(-c3ccccc3)cc2-c2ccnc(NCCNC(=O)c3ccccc3)c2)c1`: the growth is -12.5% (active).

Take `Cc1cc(N2CCCC2)nc(NCc2cc(Nc3ccnc4cc(Cl)ccc34)ccc2F)n1`: the growth is -28.1% (active).

`COc1cccc(-c2nn(-c3ccccc3)cc2-c2ccnc(NCCNC(=O)Nc3ccccc3)c2)c1`: the growth is -10.6% (active).

As to `CC(C)CCC[C@@H](C)[C@H]1CC[C@H]2[C@@H](Nc3ccc(O)cc3)CCC[C@]12C`, the growth is 71.8% (inactive).

Consider `COc1cc(-c2nn(-c3ccccc3)cc2-c2ccnc(NCCNS(=O)(=O)c3ccc(Cl)cc3)n2)ccc1Cl`, for which the growth was -19.4% (active).

For `CCCCn1c(=O)c2c(nc3n2CCCN3CCc2ccc(OCC(=O)NCCN(CC)CC)cc2)n(CCCC)c1=O`, the growth was -22% (active).

Consider `COC(=O)CCC1=C(C)C2=NC1=CC1=NC(=CC3=NC(=Cc4[nH]c(/c(=C(/C)O)c4C)=C2)C(C(C)=O)=C3C)C(C)=C1CCC(=O)OC`, for which the growth was 111% (inactive).

On to `N[C@@H](CCCCNCC(=O)O)C(=O)O`, for which the growth is 99.3% (inactive).

In the case of `O=C(c1ccc(Nc2nccc(NCCCCNc3ccnc4cc(Cl)ccc34)n2)cc1)N1CCCCC1`, the growth was -27.3% (active).

Consider `Cc1ccc(NCCN(C)C)c2c(=O)c3ccccc3sc12`, for which the growth was 17% (inactive).

On to `Cc1cc(NCCCCNc2ccnc3cc(Cl)ccc23)nc(Nc2ccc(C(=O)N3CCCC3)cc2)n1`, for which the growth was -28.9% (active).

As to `CC(C)(C)n1cc(-c2ccnc(NCCCNS(=O)(=O)c3ccccc3)c2)c(-c2ccccc2)n1`, the growth was 31.7% (inactive).

With `Fc1ccc(CNc2c3ccccc3nc3ccccc23)cc1F`, the growth was 17% (inactive).

As for `c1c[nH]c(CNC2CCCCC2)c1`, the growth is 144% (inactive).

For the compound `COc1cccc(-c2nn(-c3ccccc3)cc2-c2ccnc(NCCNC(=O)Nc3cccc(C(F)(F)F)c3)c2)c1`, the growth is -21.2% (active).

Take `O=C(NCCCNc1cc(-c2cn(-c3ccccc3)nc2-c2cccc(O)c2)ccn1)c1ccc(F)cc1`: the growth was -26.4% (active).

With `Cc1cc(NCc2cc(Nc3ccnc4cc(Cl)ccc34)ccc2F)nc(Cl)n1`, the growth was 12% (inactive).

`NC(=O)c1ccc[n+](Cc2ccc(Cl)cc2Cl)c1`: the growth was 7.84% (active).

Regarding `Cc1cc(Cl)nc(NCc2cc(Nc3ccnc4cc(Cl)ccc34)ccc2F)n1`, the growth was -7.84% (active).

As to `COc1ccc(-c2ccc3c(c2)sc2nc(-c4ccc(F)cc4)cn23)cc1`, the growth was 93.4% (inactive).

Turning to `O=C(NCCCNc1cc(-c2cn(-c3ccccc3)nc2-c2cccc(O)c2)ccn1)c1ccccc1`, the growth was -25.8% (active).

Regarding `FC(F)(F)c1cc(Nc2ccc3cc(OCCCN4CCOCC4)ccc3n2)ccc1Cl`, the growth was -12.3% (active).

As to `COC(=O)[C@]12CC[C@@H](C)[C@H](C)[C@@H]1C1=CC[C@@H]3[C@@]4(C)C(C=O)=C[C@@](C)(COC(C)=O)C4=CC[C@@]3(C)[C@]1(C)CC2`, the growth is -30.5% (active).
